Measured values: PubChem BioAssay (NCATS)
Results filed as inconclusive are left out. Where a call stands in place of a potency, no number is given. The source made the active and inactive calls. Calls come from the whole dose curve; tested in HEK293 reporter line.

Test: qHTS for Inhibitors of the Functional Ribonucleoprotein Complex (vRNP) of Lassa (LASV) Arenavirus: LASV Primary Screen - GLuc reporter signal (AID 1347082); note: nearly all actives have a fitted effect of over 60% in size
Details: LASV minigenome vRNP, Gaussia luciferase reporter; series mostly up to 57.5 µM
With `Cc1c(C)c2c(c(C)c1O)CCC(C)(COc1ccc(CC3SC(=O)NC3=O)cc1)O2` (stereo not drawn) the Potency was “inactive”.
For `NS(=O)(=O)c1ccc(Cl)c(S(N)(=O)=O)c1`, the Potency was “inactive”.
For `O=C(Oc1ccccc1C(=O)O)c1ccccc1O`, the Potency was “inactive”.
For `COC(=O)N/N=C/c1c[n+]([O-])c2ccccc2[n+]1[O-]`, the Potency was “inactive”.
With `CCc1cc(S(=O)(=O)O)c2cc(C(C)C)cccc1-2` the Potency was “inactive”.
For `Cc1c(Nc2ncccc2C(=O)O)cccc1C(F)(F)F`, the Potency was “inactive”.
For `Cc1cc(O)cc2c1O[C@](C)(CCC[C@H](C)CCC[C@H](C)CCCC(C)C)CC2`, the Potency was “inactive”.
For `C=CC(N)CCC(=O)O` (stereo not drawn), the Potency was “inactive”.
With `O=C(O)[C@@H]1[C@H]2C[C@H]3c4[nH]c5ccccc5c4CCN3C[C@@H]2CC[C@@H]1O` the Potency was “inactive”.
With `C/C(=N\O)c1ccc(OCC(=O)N2CCCCC2)cc1` the Potency was “inactive”.
With `C[N+](C)(C)CC(O)CC(=O)[O-]` (stereo not drawn) the Potency was “inactive”.
With `O=C1O[C@H](CO)[C@@H](O)[C@H](O)[C@H]1O` the Potency was “inactive”.
In the case of `Cc1cccc(C)c1NC(=O)CC12CCCN1CCC2`, the Potency is reported as “inactive”.
For `Cn1c(=O)c2[nH]cnc2n(C)c1=O`, the Potency was “inactive”.
With `C/C=C/C=N/NC(=O)c1ccncc1` the Potency was “inactive”.
For `N#CCC(=O)NN`, the Potency was “inactive”.
In the case of `Cn1c(=O)c2[nH]c(Br)nc2n(C)c1=O`, the Potency is reported as “inactive”.
In the case of `CCOC(=O)/C=C(C)/C=C/C=C(C)/C=C/c1c(C)cc(OC)c(C)c1C`, the Potency is reported as “inactive”.
In the case of `O=C(O)c1cccnc1`, the Potency is reported as “inactive”.
In the case of `Cc1nnc(NS(=O)(=O)c2ccc(N)cc2)s1`, the Potency is reported as “inactive”.
With `Cc1ncc(CO)c(CO)c1O` the Potency was “inactive”.
For `CSCC[C@H](NC(=O)[C@H](Cc1c[nH]c2ccccc12)NC(=O)CCNC(=O)OC(C)(C)C)C(=O)N[C@@H](CC(=O)O)C(=O)N[C@@H](Cc1ccccc1)C(N)=O`, the Potency was “inactive”.
With `CN(CC1(C)CCCO1)S(=O)(=O)c1ccc(Cl)c(S(N)(=O)=O)c1` (stereo not drawn) the Potency was “inactive”.
For `CC(=O)OCC(=O)[C@@]1(O)CC[C@H]2[C@@H]3CCC4=CC(=O)C=C[C@]4(C)[C@@]3(F)[C@@H](O)C[C@@]21C`, the Potency was “inactive”.
With `CC(=O)N[C@@H](CCC(=O)O)C(=O)O` the Potency was “inactive”.
For `CCCCCCCC/C=C\CCCCCCCC(=O)NCc1ccc(O)c(OC)c1`, the Potency was “inactive”.
For `CCC(=O)c1c(O)cc(O)cc1O`, the Potency was “inactive”.
In the case of `C[C@]12CCC(=O)C=C1CC[C@H]1[C@@H]3CC[C@](O)(C(=O)CO)[C@@]3(C)C[C@H](O)[C@@]12F`, the Potency is reported as “inactive”.
With `CN1[C@@H]2CC(OC(=O)[C@H](CO)c3ccccc3)C[C@H]1[C@@H]1O[C@@H]12` (stereo partly drawn) the Potency was “inactive”.
For `FC(F)(F)c1ccccc1-n1ccnc1`, the Potency was “inactive”.
With `CCCCC(CC)COC(=O)c1ccccc1O` (stereo not drawn) the Potency was “inactive”.
For `Cc1c(NC(=O)c2cccnc2)c(=O)n(-c2ccccc2)n1C`, the Potency was “inactive”.
In the case of `C=C[C@H]1CN2CC[C@H]1C[C@H]2[C@H](O)c1ccnc2ccc(OC)cc12`, the Potency is reported as “inactive”.
For `CC(=O)OCC(=O)[C@@]1(O)CC[C@H]2[C@@H]3CCC4=CC(=O)CC[C@]4(C)[C@H]3C(=O)C[C@@]21C`, the Potency was “inactive”.
With `C#C[C@]1(O)CC[C@H]2[C@@H]3CCc4cc(OC5CCCC5)ccc4[C@H]3CC[C@@]21C` the Potency was “inactive”.
In the case of `NC(=O)N[C@@H](CCC(=O)O)C(=O)O`, the Potency is reported as “inactive”.
With `CN=C(NC#N)NCCSCc1csc(N=C(N)N)n1` the Potency was “inactive”.
For `NS(=O)(=O)c1cc(C(=O)NN2C[C@H]3[C@H]4CCC(C4)[C@H]3C2)ccc1Cl`, the Potency was “inactive”.
For `CC(C)OC(=O)OCOP(=O)(CO[C@H](C)Cn1cnc2c(N)ncnc21)OCOC(=O)OC(C)C`, the Potency was “inactive”.

Test: qHTS for Inhibitors of the Functional Ribonucleoprotein Complex (vRNP) of Lassa (LASV) Arenavirus: Viability assay - alamar blue signal for LASV Primary Screen (AID 1347083); note: nearly all actives have a fitted effect of over 80% in size
Details: cell viability, alamar blue fluorescence (LASV minigenome counter-screen); series mostly up to 57.5 µM
In the case of `Cc1c(C)c2c(c(C)c1O)CCC(C)(COc1ccc(CC3SC(=O)NC3=O)cc1)O2` (stereo not drawn), the Potency is reported as “inactive”.
In the case of `NS(=O)(=O)c1ccc(Cl)c(S(N)(=O)=O)c1`, the Potency is reported as “inactive”.
With `O=C(Oc1ccccc1C(=O)O)c1ccccc1O` the Potency was “inactive”.
For `COC(=O)N/N=C/c1c[n+]([O-])c2ccccc2[n+]1[O-]`, the Potency was “inactive”.
With `CCc1cc(S(=O)(=O)O)c2cc(C(C)C)cccc1-2` the Potency was “inactive”.
In the case of `Cc1c(Nc2ncccc2C(=O)O)cccc1C(F)(F)F`, the Potency is reported as “inactive”.
For `Cc1cc(O)cc2c1O[C@](C)(CCC[C@H](C)CCC[C@H](C)CCCC(C)C)CC2`, the Potency was “inactive”.
With `C=CC(N)CCC(=O)O` (stereo not drawn) the Potency was “inactive”.
In the case of `O=C(O)[C@@H]1[C@H]2C[C@H]3c4[nH]c5ccccc5c4CCN3C[C@@H]2CC[C@@H]1O`, the Potency is reported as “inactive”.
For `C/C(=N\O)c1ccc(OCC(=O)N2CCCCC2)cc1`, the Potency was “inactive”.
With `C[N+](C)(C)CC(O)CC(=O)[O-]` (stereo not drawn) the Potency was “inactive”.
For `O=C1O[C@H](CO)[C@@H](O)[C@H](O)[C@H]1O`, the Potency was “inactive”.
With `Cc1cccc(C)c1NC(=O)CC12CCCN1CCC2` the Potency was “inactive”.
In the case of `Cn1c(=O)c2[nH]cnc2n(C)c1=O`, the Potency is reported as “inactive”.
In the case of `C/C=C/C=N/NC(=O)c1ccncc1`, the Potency is reported as “inactive”.
In the case of `N#CCC(=O)NN`, the Potency is reported as “inactive”.
For `Cn1c(=O)c2[nH]c(Br)nc2n(C)c1=O`, the Potency was “inactive”.
In the case of `CCOC(=O)/C=C(C)/C=C/C=C(C)/C=C/c1c(C)cc(OC)c(C)c1C`, the Potency is reported as “inactive”.
With `O=C(O)c1cccnc1` the Potency was “inactive”.
For `Cc1nnc(NS(=O)(=O)c2ccc(N)cc2)s1`, the Potency was “inactive”.
For `Cc1ncc(CO)c(CO)c1O`, the Potency was “inactive”.
In the case of `CSCC[C@H](NC(=O)[C@H](Cc1c[nH]c2ccccc12)NC(=O)CCNC(=O)OC(C)(C)C)C(=O)N[C@@H](CC(=O)O)C(=O)N[C@@H](Cc1ccccc1)C(N)=O`, the Potency is reported as “inactive”.
In the case of `CN(CC1(C)CCCO1)S(=O)(=O)c1ccc(Cl)c(S(N)(=O)=O)c1` (stereo not drawn), the Potency is reported as “inactive”.
With `CC(=O)OCC(=O)[C@@]1(O)CC[C@H]2[C@@H]3CCC4=CC(=O)C=C[C@]4(C)[C@@]3(F)[C@@H](O)C[C@@]21C` the Potency was “inactive”.
In the case of `CC(=O)N[C@@H](CCC(=O)O)C(=O)O`, the Potency is reported as “inactive”.
For `CCCCCCCC/C=C\CCCCCCCC(=O)NCc1ccc(O)c(OC)c1`, the Potency was “inactive”.
In the case of `CCC(=O)c1c(O)cc(O)cc1O`, the Potency is reported as “inactive”.
In the case of `C[C@]12CCC(=O)C=C1CC[C@H]1[C@@H]3CC[C@](O)(C(=O)CO)[C@@]3(C)C[C@H](O)[C@@]12F`, the Potency is reported as “inactive”.
In the case of `CN1[C@@H]2CC(OC(=O)[C@H](CO)c3ccccc3)C[C@H]1[C@@H]1O[C@@H]12` (stereo partly drawn), the Potency is reported as “inactive”.
With `FC(F)(F)c1ccccc1-n1ccnc1` the Potency was “inactive”.
With `CCCCC(CC)COC(=O)c1ccccc1O` (stereo not drawn) the Potency was “inactive”.
In the case of `Cc1c(NC(=O)c2cccnc2)c(=O)n(-c2ccccc2)n1C`, the Potency is reported as “inactive”.
For `C=C[C@H]1CN2CC[C@H]1C[C@H]2[C@H](O)c1ccnc2ccc(OC)cc12`, the Potency was “inactive”.
With `CC(=O)OCC(=O)[C@@]1(O)CC[C@H]2[C@@H]3CCC4=CC(=O)CC[C@]4(C)[C@H]3C(=O)C[C@@]21C` the Potency was “inactive”.
In the case of `C#C[C@]1(O)CC[C@H]2[C@@H]3CCc4cc(OC5CCCC5)ccc4[C@H]3CC[C@@]21C`, the Potency is reported as “inactive”.
For `NC(=O)N[C@@H](CCC(=O)O)C(=O)O`, the Potency was “inactive”.
In the case of `CN=C(NC#N)NCCSCc1csc(N=C(N)N)n1`, the Potency is reported as “inactive”.
For `NS(=O)(=O)c1cc(C(=O)NN2C[C@H]3[C@H]4CCC(C4)[C@H]3C2)ccc1Cl`, the Potency was “inactive”.
For `CC(C)OC(=O)OCOP(=O)(CO[C@H](C)Cn1cnc2c(N)ncnc21)OCOC(=O)OC(C)C`, the Potency was “inactive”.
